# Measured values published in PubChem BioAssay AID2551 (National Center for Advancing Translational Sciences (NCATS), 2010).
# Where “and” joins values, the source holds several entries; their conditions need not be identical. Equal entries are not always repeated. The whole screen tested about 310,000 compounds, of which about 17,000 (5.5%) were called active. Entries that show only a call come without a potency. Another 11% or so got no clear call; they are omitted. The full list was thinned out, with actives kept by preference. A number with no mark means an inactive call. The call rests on the fitted dose curve; in most records, active means well fitted inhibition curve with a large enough effect; inconclusive means small, poorly fitted or top-dose-only effect, or effect the other way; inactive means no such curve, though single readings can be large or run the other way.
# Biological target: Nuclear receptor ROR-gamma (Mus musculus) (UniProt P51450)
# Sequence (P51450 whole entry, looked up): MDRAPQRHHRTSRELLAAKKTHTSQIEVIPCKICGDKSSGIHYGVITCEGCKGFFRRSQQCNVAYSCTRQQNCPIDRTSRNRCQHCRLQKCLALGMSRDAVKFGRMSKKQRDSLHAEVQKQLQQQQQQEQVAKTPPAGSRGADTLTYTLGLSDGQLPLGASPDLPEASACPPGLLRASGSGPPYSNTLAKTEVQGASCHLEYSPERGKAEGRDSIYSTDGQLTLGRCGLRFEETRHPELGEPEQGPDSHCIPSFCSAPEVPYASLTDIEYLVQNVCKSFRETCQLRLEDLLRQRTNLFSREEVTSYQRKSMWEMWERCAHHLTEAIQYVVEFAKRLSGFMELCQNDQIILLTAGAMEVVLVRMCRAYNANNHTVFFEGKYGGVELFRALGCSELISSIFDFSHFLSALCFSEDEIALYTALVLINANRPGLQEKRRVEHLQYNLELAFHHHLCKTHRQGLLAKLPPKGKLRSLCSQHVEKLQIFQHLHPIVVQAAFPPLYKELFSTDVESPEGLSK
# Assay: qHTS for inhibitors of ROR gamma transcriptional activity; further: nearly all actives have a fitted effect of over 60% in size
# Conditions: Drosophila S2 Gal4-RORgamma UAS-luciferase reporter, 20 h; series mostly up to 53.6 µM
# Procedure, shortened: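 Drosophila S2 cells stably expressing Gal4-DBD/mouse RORγ fusion under metallothionein promoter plus UAS-luciferase; compound 1 h, then 700 uM CuSO4 induction for 20 h at ambient temperature; inhibition read as reduced luminescence.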
# Potency means the concentration at half of the fitted maximal effect.
SMILES,"activity change, negative = inhibition",Potency
CCC(O)CNc1nc(-n2nc(C)cc2C)nc2sc3c(c12)CC(C)(C)OC3 (stereo not drawn),–,1.58 µM (active)
O=C(CNC(=O)c1ccc(Br)o1)NCC1CCCO1 (stereo not drawn),–,inactive
CSc1sc(C(=O)NNC(=O)c2ccc(Cl)cc2)c2c1C=CCC2,–,inactive
O=C1/C(=C/c2ccc(F)cc2)SC(=S)N1CCCC(=O)N1CCCCC1CCO (stereo not drawn),–,inactive
O=C(Cc1c[nH]c2ccccc12)N/N=C/c1cccc(F)c1,–,inactive
Cc1cc(C(=O)COC(=O)C2CC2)c(C)n1-c1ccc(F)cc1,–,inactive
Nc1nc(SCc2cccc(Br)c2)n[nH]1,–,inactive
S=c1[nH]nc(CSCc2ccc(Cl)cc2Cl)n1-c1ccccc1,–,1.26 µM (active)
C=CCn1c(CNS(=O)(=O)c2ccc(Br)cc2)nnc1SC,–,inactive
CC(=O)c1ccc(NC(=O)c2ccc(-n3cncn3)c([N+](=O)[O-])c2)cc1,–,inactive
COc1ccc(N2C(=O)CNC2=S)cc1,–,inactive
CC(=O)Nc1ccc(NC(=O)C2CCCN(S(=O)(=O)c3ccc(Cl)cc3)C2)cc1 (stereo not drawn),–,inactive
COc1cc(NS(=O)(=O)c2ccc3ccccc3c2)c2ncccc2c1,–,1.12 µM (active) and 178 nM (active)
Cc1cccc(N(C)C(=O)c2cc(S(=O)(=O)N3CCCCC3)c[nH]2)c1,–,inactive
Cc1[nH]n(C(N)=S)c(=O)c1N=Nc1ccc(Cl)cc1Cl,–,0.562 µM (active)
COc1cc(NS(=O)(=O)c2ccc(N/C=C(\C=O)c3nc4cc(Cl)ccc4o3)cc2)nc(OC)n1,–,14.1 µM (active)
COc1ccc(OC)c(C(O)c2nc3ccccc3n2C)c1 (stereo not drawn),–,inactive
CCOC(=O)CSc1nnc(-c2ccncc2)o1,–,inactive
COc1cccc(/C(C)=N/Nc2ncc(Cl)cc2Cl)c1,–,12.6 µM (active)
Cc1nnc(N/N=C/C2CC=CCC2)[nH]c1=O (stereo not drawn),–,11.2 µM (active)
CC(NC(=S)Nc1ccc(S(N)(=O)=O)cc1)c1ccc2c(c1)OCO2 (stereo not drawn),–,inactive
Cc1cccc(C(=O)N2CCC(c3nc4ccccc4s3)CC2)c1,–,inactive
O=C(/C=C/NNC(=O)c1cccc(Br)c1)c1ccccc1,–,inactive
COc1ccccc1CN1CCNC(=O)C1CC(=O)N(C)CC1CCOCC1 (stereo not drawn),–,inactive
Cc1coc2c(O)cc3c(c12)OC1(N2CCCCC2)C(=O)NCCCC31 (stereo not drawn),–,12.6 µM (active)

SMILES,"activity change, negative = inhibition",Potency
O=S(=O)(NCC1CC1)c1ccc(F)c(Cl)c1,–,inactive
COc1ccc(C2CC(c3ccc([N+](=O)[O-])cc3)=NN2C(C)=O)cc1 (stereo not drawn),–,inactive
CCOC(=O)c1cn[nH]c1NC(=S)Nc1ccccc1,–,inactive
CC(=O)OCC(=O)[C@@]1(O)CCC2C3CCC4=CC(=O)CC[C@@]4(C)[C@]3(F)C(O)C[C@]21C (stereo partly drawn),–,inactive
S=C(Nc1cccc(Cl)c1)Nc1ccc2cn[nH]c2c1,–,inactive
COC(=O)c1ccc2c(=O)n(CC3CCCO3)c(=S)[nH]c2c1 (stereo not drawn),–,2.82 µM (active)
S=C1SCN(CCN2CCOCC2)CN1Cc1ccccc1,–,inactive
CCCc1cc(=O)[nH]c(SCC(=O)OCc2ccccc2)n1,–,inactive
CCN(CC(=O)NCCCN1CCOCC1)S(=O)(=O)c1cc(Cl)ccc1Cl,–,inactive
Brc1ccccc1/C=N/Nc1nc2ccccc2o1,–,2.51 µM (active)
COc1ccccc1NC(=O)c1cc(N2C(=O)C3C4CCC(C4)C3C2=O)ccc1Cl (stereo not drawn),–,inactive
COc1ccccc1CNS(=O)(=O)c1ccc2c(c1)NC(=O)CS2,–,inactive
CC1C(=O)N(Cc2ccccc2)c2ccccc2N1C(=O)c1ccccc1 (stereo not drawn),–,inactive
CCOc1cccc(/C=C/c2ccc3ccccc3n2)c1OC(C)=O,–,3.98 µM (active)
O=C(CCC1CCN(C(=O)c2cccc(Cl)c2F)CC1)Nc1ccccc1,–,inactive
Cc1ccc(NC(=O)COc2ccc(/C=N\NC(=O)c3cccnc3)cc2)cc1C,–,inactive
Oc1c(Br)cccc1/C=N/Nc1c(F)c(F)c(F)c(F)c1F,–,inactive
CCOC(=O)C1Cn2c(nc3c(c2=O)C(C)(CC)Cc2ccccc2-3)S1 (stereo not drawn),–,inactive
COc1ccc(C(=O)NC(C)CCc2ccccc2)c(OC)c1 (stereo not drawn),–,inactive
CCC(C)C(=O)Nc1ccccc1N1CCN(c2ccc(F)cc2)CC1 (stereo not drawn),-20.4% [at 1.91 µM],–
Cc1ccc(C)c(N2CCN(C(=O)Cn3ncn4cccc4c3=O)CC2)c1,–,inactive
C=CCNC(=O)CCCOc1cccc(C)c1,–,inactive
COc1cccc(N2CC(C(=O)Nc3c(C)cccc3C)CC2=O)c1 (stereo not drawn),–,inactive
O=C(NNC(=S)NC(=O)c1cn(-c2ccccc2)nc1-c1ccccc1)c1ccncc1,–,2.82 µM (active)
O=c1cc(Cl)c2ccccc2n1-c1ccccc1,–,inactive

SMILES,"activity change, negative = inhibition",Potency
N=C1/C(=C/c2cccn2-c2cccc([N+](=O)[O-])c2)C(=O)N=C2SC=CN12,–,5.01 µM (active)
Nc1nonc1-n1nnc(C(=O)N/N=C/c2cc(Br)ccc2O)c1CSC1=NCCS1,–,3.16 µM (active)
O=C(N/N=C/c1cccc(Br)c1)c1ccc(N2CCCC2=O)cc1,–,inactive
CCC(C)(C)C1CCC(=NNC(=O)c2ccc(Br)o2)CC1 (stereo not drawn),–,11.2 µM (active)
CCn1nc(NC(=O)c2ccco2)c2cc3ccc(C)cc3nc21,–,inactive
CC(NCc1cccs1)C(=O)Nc1cc(Cl)cc(Cl)c1 (stereo not drawn),–,inactive
CN(C)S(=O)(=O)c1cccc(NC(=S)N/N=C/C(=O)c2ccccc2)c1,–,inactive
O=C(CO/N=C/c1ccccc1OC(F)F)NC1CCCC1,–,inactive
CCN(CC)c1ccc(C(=O)Nn2c(C)nc3ccccc3c2=O)cc1,–,inactive
COc1ccc(CN(C)C(=S)Nc2ccc(Cl)cc2Cl)cc1,–,17.8 µM (active)
Cc1cc(Cl)c2oc(C(=O)NC(C)c3ccncn3)c(C)c2c1 (stereo not drawn),–,inactive
CC(NC(=O)c1cc2cc(Cl)ccc2oc1=N)c1ccccc1 (stereo not drawn),–,inactive
CCC(C)N(C)C1CCN(C(=S)Nc2ccc(OC)cc2)CC1 (stereo not drawn),–,inactive
CCOc1ccc(N(C(=O)c2snc(C(N)=O)c2N)C(C(=O)NCC2CCCO2)c2c[nH]c3ccccc23)cc1 (stereo not drawn),–,inactive
COc1cccc(CNC(=O)Cn2c(=O)oc3cc(S(=O)(=O)N4CCCCC4)ccc32)c1,–,inactive
CN(CC1CCCO1)S(=O)(=O)c1ccc(C(=O)Nc2ccc(F)cc2)cc1 (stereo not drawn),–,inactive
COc1cc(C(=S)NCc2ccccc2)cc(Br)c1O,–,inactive
CCCNC(=O)CCc1c(C)nc2c(c(C)nn2-c2ccc(C)cc2)c1C,–,inactive
Cc1cc2ccccc2n1CCC(=O)O,–,inactive
COc1ccc2[nH]c3c(C)c4cc[n+](C)cc4c(C)c3c2c1,–,inactive
O=C(CCc1nnc(Cc2ccc3c(c2)OCO3)o1)NCCc1ccccc1Cl,–,inactive
CCOC(=O)c1c(C)[nH]c(=S)c(C#N)c1-c1ccccc1,–,12.6 µM (active)
CC(C)c1ccc(N(C(=O)c2ccco2)C(C(=O)NC2CCCC2)c2cccnc2)cc1 (stereo not drawn),–,inactive
